According to PubChem BioAssay (NCI):
This is part of a sample that, as a whole, favours compounds with a hit. Of some 83,000 tested, about 20% had one in any assay.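 Testing used 96-well plates and a 48-hour single-concentration exposure. Example: -40 means 40% of the starting cells died.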 Activity calls are given as the source filed them. The calls were made as follows: active = growth percent below 10; inactive = the rest.

Test system: OVCAR-4 ovarian
Experiment: NCI-60 one-dose screen, 48 h (100 = growth as untreated, 0 = no growth, -100 = all killed)
Details: 10 µM unless noted

Structure (SMILES)	growth
CCCCCN1C=C/C(=C\C(=O)N(C)c2ccc(Oc3ccccc3)cc2)c2ccccc21	58.3% (inactive)
CNC(=O)c1cncc(Cn2nc(C)c(NC(=O)c3ccc(COc4ccc(C(F)(F)F)cc4C)cc3)c2C)c1	43.5% (inactive)
Nc1c(C(=O)Nc2ccnc3ccccc23)sc2nc3c(cc12)CN(Cc1ccccc1)CC3	78.6% (inactive)
CC1=C(C(=O)/C=C/c2ccc(N(C)C)cc2)C(c2ccccc2)NC(=S)N1 (stereo not drawn)	107% (inactive)
Nc1nc(Nc2ccccc2SSc2ccccc2Nc2nc(N)nc(-c3cccs3)n2)nc(-c2ccsc2)n1	70.4% (inactive)
COc1cc2c(cc1OC)C(=O)/C(=C/c1cc(C)c(O)c(C)c1)S2	84.7% (inactive)
COc1cc2c(=O)n(CCCN(C)C)c3c4cc5c(cc4ccc3c2cc1OC)OCO5	69.9% (inactive)
CCN(CC)CC[n+]1cc2cc(OC)c(OC)cc2c2ccc3cc4c(cc3c21)OCO4	1.21% (active)
O=C(Nc1ccc(NC(=O)c2cc(=O)[nH]c3ccccc23)cc1)Nc1cccc(Cl)c1	78.8% (inactive)
COc1ccc(/C=C2\Oc3cc(OCCCN4CCCCC4)ccc3C2=O)cc1OC	89.4% (inactive)
Cc1nc(N)nc(N[C@@H](C)c2nc3cccc(NCc4ccc(C(=O)NO)cc4)c3c(=O)n2-c2ccccc2)n1	92.2% (inactive)
Cc1ccc(/C=N/NC(=O)CSc2nc3ccccc3c(=O)n2Cc2ccc(S(N)(=O)=O)cc2)cc1	106% (inactive)
COc1cc(/C(C)=C(\c2ccc(Cl)cc2)c2ccc(OCCN3CCCC3)cc2)ccc1F	51.8% (inactive)
COc1cc2nc(-c3ccc(Cl)cc3)cc(OCCCN3CCOCC3)c2cc1OC	70.4% (inactive)
COc1ccc(NC(N)=NCCCOc2ccc(F)cc2)cc1	70.1% (inactive)
COC(=O)CNC(=O)[C@]12CCC(C)(C)C[C@H]1C1=CC[C@@H]3[C@@]4(C)Cc5c([nH]c6ccccc56)C(C)(C)[C@@H]4CC[C@@]3(C)[C@]1(C)CC2	77% (inactive)
C[C@H]1[C@H](C)CC[C@]2(C(=O)Nc3ccc4ncccc4c3)CC[C@]3(C)C(=CC[C@@H]4[C@@]5(C)CCCNC(C)(C)[C@@H]5CC[C@]43C)[C@H]12	27.8% (inactive)

Structure (SMILES)	growth
COc1cc(NC(C)CCCNC(=O)CCC(=O)NCCCNCCCCCCCCCCNCCCNC(=O)CCC(=O)NCCCC(C)Nc2cc(OC)cc3cccnc23)c2ncccc2c1 (stereo not drawn)	4.17% [8 µM] (active)
CCCCCN1C=C/C(=C\C(=O)n2ccc3ccccc32)c2ccccc21	71.6% (inactive)
Cc1cc2nc3c4ccc(Br)cc4n(CCN(C)C)c3nc2cc1C	12.3% (inactive)
CC1(C)CC(=O)C2=C(C1)N(c1ccc(F)cc1F)C(N)=C(C#N)C2c1cc(Br)ccc1F (stereo not drawn)	83.1% (inactive)
C[C@H]1[C@H](C)CC[C@]2(C(=O)NCC#CCN3CCN(C)CC3)CC[C@]3(C)C(=CC[C@@H]4[C@@]5(C)Cc6c([nH]c7ccccc67)C(C)(C)[C@@H]5CC[C@]43C)[C@H]12	83.2% (inactive)
COc1cc2nc(-c3ccc(C(F)(F)F)cc3)cc(OCCCN3CCOCC3)c2cc1OC	52.8% (inactive)
O=C1c2c(c3c4cccc(F)c4[nH]c3c3ccc4ccccc4c23)C(=O)N1O	56.6% (inactive)
O=C1OC(Cc2ccccc2)C1c1ccccc1 (stereo not drawn)	109% (inactive)
COc1cccc(/C=N/NC(=O)c2cnn3c2NC(c2ccccc2)C3)c1Oc1ccccc1 (stereo not drawn)	98.9% (inactive)
COc1ccc(NC(=O)c2cc(NCc3cc(O)ccc3O)ccc2O)cc1	91.9% (inactive)
COc1cc2nc(-c3ccc(Cl)cc3)cc(OCCCN3CCCC3)c2cc1OC	58.2% (inactive)
COc1ccc(C/C(=C(\C)c2ccc(OCCN3CCCC3)cc2)c2ccc(OCCN3CCCC3)cc2)cc1	81.5% (inactive)
COc1cc(NC(C)CCCNC(=O)CCC(=O)NCCCNCCCCCCCCNCCCNC(=O)CCC(=O)NCCCC(C)Nc2cc(OC)cc3cccnc23)c2ncccc2c1 (stereo not drawn)	18.1% (inactive)
COc1ccc(Cc2cnc(NC(=O)c3ccc4c(c3)OCCO4)s2)cc1	41.2% (inactive)
CC(=O)N1c2ccccc2NC2=C(C(=O)NC2(C)C)C1c1ccco1 (stereo not drawn)	93.8% (inactive)
O=S(=O)(NCCNc1nccc(-c2c(-c3cccc(F)c3)nc3sccn23)n1)c1ccc(Cl)cc1	63.6% (inactive)
